Measured values: the supplement of paper PMC5919970
Structures can show the parent of a compound that is named as a salt. In all, about 2,000 compounds were measured (“fractional viability relative to vehicle”: median about 0.91, lowest 2% from about 0.045 on). The sample as a whole holds a higher share of the lowest values than the screen did.

Tested on: TYKNU
Test: fractional viability relative to vehicle; TYKNU is a high-grade serous ovarian cancer line; higher = less growth inhibition
Conditions: 72 h
In short: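 TYKNU control cells or lentiCRISPRv2 knockout derivatives were plated at 500 cells per well in duplicate into drug-stamped 384-well plates holding a ~2100-compound library at 2 or 10 μM. Culture was in RPMI 1640 with 10% FBS at 37 °C in 5% CO2, with 72 h of drug treatment. Viability was measured by Cell Titer Glo luminescence, and the averaged duplicate treatment wells were normalised to duplicate control wells at the same plate position.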

[1] = 2uM, genotype: DNM1L knockout (sgDNM1L #1)
[2] = 2uM, genotype: sgCTRLA1 (non-targeting control)
[3] = 10uM, genotype: DNM1L knockout (sgDNM1L #1)
[4] = 10uM, genotype: sgCTRLA1 (non-targeting control)

Row | Structure (SMILES) | fractional viability [1] | fractional viability [2] | fractional viability [3] | fractional viability [4]
1 | NNC(=O)c1ccncc1 [Isoniazid] | 0.893 | 1.14 | 0.875 | 1.06
2 | O=C(/C=C/c1ccc2ccccc2n1)c1ccncc1 | 0.0494 | 0.0683 | 0.0258 | 0.0162
3 | Cc1ccc(NC(=O)Nc2cc(C(F)(F)F)ccc2F)cc1Nc1ccc2c(c1)NC(=O)/C2=C\c1ccc[nH]1 | 0.873 | 0.905 | 0.918 | 0.825
4 | CCOC(=O)c1c(CSc2ccccc2)n(C)c2cc(Br)c(O)c(CN(C)C)c12 [Arbidol HCl] | 0.913 | 1.07 | 0.611 | 0.645
5 | CCOC(=O)[C@H](CCc1ccccc1)N[C@@H](C)C(=O)N1C(=O)N(C)C[C@H]1C(=O)O [Imidapril HCl] | 0.976 | 1.1 | 0.958 | 1.17
6 | CC(C)C[C@H](NC(=O)CNC(=O)c1cc(Cl)ccc1Cl)B1OC(=O)C(CC(=O)O)(CC(=O)O)O1 | 0.13 | 0.0935 | 0.0814 | 0.0756
7 | COc1cccc2c1C(=O)c1c(O)c3c(c(O)c1C2=O)C[C@@](O)(C(C)=O)C[C@@H]3O[C@H]1C[C@H](N)[C@H](O)[C@H](C)O1 [Daunorubicin HCl] | 0.392 | 0.254 | 0.0554 | 0.0241
8 | COc1cccc2c1C(=O)c1c(O)c3c(c(O)c1C2=O)C[C@@](O)(C(=O)CO)C[C@@H]3O[C@H]1C[C@H](N)[C@H](O)[C@H](C)O1 [Doxorubicin (Adriamycin)] | 0.377 | 0.212 | 0.437 | 0.323
9 | CC(=O)[C@]1(O)Cc2c(O)c3c(c(O)c2[C@@H](O[C@H]2C[C@H](N)[C@H](O)[C@H](C)O2)C1)C(=O)c1ccccc1C3=O [Idarubicin HCl] | 0.362 | 0.165 | 0.042 | 0.021
10 | Nc1cccc(S(=O)(=O)N2CCCN(S(=O)(=O)c3ccc4c(c3)OCCO4)CC2)c1 | 0.767 | 0.995 | 0.742 | 0.647
11 | NCCCCCNCC12CC3CC(CC(C3)C1)C2 [IEM 1754 dihydrobroMide] | 0.967 | 0.972 | 0.91 | 0.898
12 | CC(=O)Oc1cc2c(s1)CCN(C(C(=O)C1CC1)c1ccccc1F)C2 (stereo unspecified) [Prasugrel] | 1.14 | 1.21 | 0.897 | 1.08
13 | C[C@@H]1COCCN1c1cc(C2([S@](C)(=N)=O)CC2)nc(-c2cc[nH]c3nccc2-3)n1 | 0.189 | 0.127 | 0.136 | 0.0834
14 | CCCCCCCCCCCCCCCCn1cc[n+](Cc2ccccc2)c1C | 0.134 | 0.104 | 0.0139 | 0.00629
15 | Cc1nn(C)c(COc2ccc(N3CCN(S(=O)(=O)N(C)C)CC3)cc2)c1-c1cccc2c(CCCOc3cccc4ccccc34)c(C(=O)O)n(CCN3CCOCC3)c12 | 0.762 | 0.94 | 0.644 | 0.518
16 | C[C@@H](Oc1cc(-c2cnn(C3CCNCC3)c2)cnc1N)c1c(Cl)ccc(F)c1Cl | 0.669 | 0.73 | 0.128 | 0.126
17 | CC[C@H]1[C@@H](O)[C@@H]2[C@H](CC[C@]3(C)[C@@H]([C@H](C)CCC(=O)O)CC[C@@H]23)[C@@]2(C)CC[C@@H](O)C[C@@H]12 [Obeticholic Acid] | 0.846 | 0.891 | 0.952 | 0.807
18 | CC(C)(C)C(=O)C(Oc1ccc(Cl)cc1)n1ccnc1 (stereo unspecified) [Climbazole] | 0.805 | 1.06 | 0.641 | 0.924
19 | CC(C)(C)c1cc(C(=O)C(C#N)=NNc2cccc(Cl)c2)no1 | 0.783 | 0.936 | 0.57 | 0.583
20 | COc1cc2c(cc1OC)CN(CCc1ccc(NC(=O)c3cc(OC)c(OC)cc3NC(=O)c3cnc4ccccc4c3)cc1)CC2 [Tariquidar] | 0.769 | 1.05 | 0.158 | 0.555
21 | CCCC(=O)Nc1cccc(NC(=O)c2ccccc2Br)c1 | 1.11 | 1.19 | 0.939 | 1.21
22 | CCc1ccc(OCc2ccccc2C(=O)Nc2ccc3nc(C)cc(N)c3c2)cc1 | 0.117 | 0.166 | 0.0139 | 0.00672
23 | Cn1c(=O)cc(N2CCC[C@@H](N)C2)n(Cc2ccccc2C#N)c1=O [Alogliptin] | 0.928 | 0.995 | 0.894 | 1.03
24 | Cc1ncc([N+](=O)[O-])n1CC(O)CCl (stereo unspecified) [Ornidazole] | 1.42 | 1.24 | 1.25 | 1.37
25 | O=C(N/N=C/c1ccc([N+](=O)[O-])o1)c1ccc(O)cc1 [Nifuroxazide] | 0.378 | 1.1 | 0.0463 | 0.0163
26 | CCOC(=O)c1ccc(N2NC(=O)C(=Cc3ccc([N+](=O)[O-])o3)C2=O)cc1 | 0.944 | 1.26 | 0.872 | 1.02
27 | NC(=O)N/N=C/c1ccc([N+](=O)[O-])o1 [Nitrofural] | 1.34 | 1.13 | 1.26 | 1.2
28 | CN(C)c1ccc(C(=C2C=CC(=[N+](C)C)C=C2)c2ccc(N(C)C)cc2)cc1 [Crystal Violet] | 0.133 | 0.121 | 0.0375 | 0.0133
29 | O=c1[nH]c(=O)n(C2CC(O)C(CO)O2)cc1Br (stereo unspecified) [Bromodeoxyuridine (BrdU)] | 0.823 | 0.962 | 0.859 | 0.64
